The source of these data is PubChem BioAssay AID463173 (ICCB-Longwood Screening Facility, Harvard Medical School, 2010).

About 4,300 (8.3%) of roughly 52,000 compounds were called active. Many of the other results were omitted from the sample, so actives are more common in it than they were. A number with no mark means an inactive call. No stated cut-off is given here; in the data, active means survival mostly below about 52% (no sharp cut-off); inactive means mostly above about 56%.

The test deals with DeltatarO mutant. Briefly: S. aureus survival, RN4220 and DeltatarO strains – OD600, teichoic acid synthesis inhibitors, primary screen (AID 463173). The note with it: S. aureus RN4220 wild type/DeltatarO growth, OD600, 18 h, hits give low values, screened at 18.75 µg/mL (by protocol).
For `COc1ccc2c(c1)CCc1c(C(=O)Nc3c(C)nn(Cc4c(Cl)cccc4Cl)c3C)noc1-2`, the survival was 114%. To `Cc1cccc(NC(=O)CSc2nc3c([nH]c4ccccc43)c(=O)n2C)c1C` belongs 80%; to `CCc1cccc(C)c1NC(=O)Cn1nc(C)n2cccc2c1=O`, 92%. For the compound `COc1ccc(CCNC(=O)CSc2nc(-c3ccc(F)cc3)cc(C(F)(F)F)n2)cc1OC`, the survival was 77%.

Regarding `Cc1ccc(-n2ncc(C(=O)NCc3ccco3)c2C2CCN(C(=O)OC(C)(C)C)CC2)cc1`, the survival is 94%. Regarding `CCc1cccc(NC(=O)c2cc3c(=O)[nH]c4ccccc4c3n2C)c1`, the survival was 89%. With `COc1cccc(Cc2nc3ccccc3nc2SCC(=O)Nc2ccccc2F)c1`, the survival is 67%.

Take `COCCn1c(=NC(=O)c2ccc3c(c2)OCCO3)sc2cc(C(=O)OC)ccc21`: the survival is 86%. On to `CCOc1ccccc1NC(=O)Cn1c(=O)n(Cc2nc(C)no2)c(=O)c2ccccc21`, for which the survival was 81%. To `CCCCCn1c(CNC(=O)c2ccccc2)nc2ccccc21` belongs 67%; to `Cc1cccc(-c2nc3c4ccccc4nc(NCCc4ccccc4)n3n2)c1`, 7% (active); to `COc1ccc(N2CCN(C(=O)c3cc4c(s3)-c3ccccc3OC4)CC2)cc1`, 114%. For the compound `CCN(CC)c1nc2c(S(=O)(=O)c3cccc(Cl)c3)nnn2c2ccsc12`, the survival was 62%.

Turning to `CCCOc1cccc(C2c3c(-c4ccccc4O)n[nH]c3C(=O)N2Cc2ccco2)c1` (centres undefined), the survival was 2% (active). Turning to `CCOc1ccc(NC(=O)c2cc3cc4cc(OC)ccc4nc3s2)cc1`, the survival was 82%. On to `CCc1ccc(OCc2nc(-c3ccc(OC)c(OC)c3)no2)c(Br)c1`, for which the survival was 33% (active). For `Cc1ccc(Cl)cc1NC(=O)c1cc(S(=O)(=O)N2CCCCCC2)cn1C`, the survival was 71%. Turning to `COc1ccc(C(=O)c2sc3nc(-c4ccc(F)cc4)ccc3c2N)cc1`, the survival is 81%. The value for `CCCOC(=O)c1ccc(Cn2nnc3sc4c(c3c2=O)CCC(C)C4)cc1` (centres undefined) was 79%; that for `COc1ccccc1NC(=O)CSc1nc(-c2ccc(C(C)(C)C)cc2)c(C#N)c(=O)[nH]1` was 52%. Turning to `CC(C)C(=O)NCC(c1ccc2c(c1)OCO2)N1CCN(c2ccccc2F)CC1` (centres undefined), the survival was 74%.

With `O=C(/C=C/c1ccco1)Nc1ccc(-c2cc3ccccc3oc2=O)cc1`, the survival is 50%. To `CN1C(C(=O)Nc2ccc(F)cc2F)=CC(c2ccc3c(c2)OCO3)=NS1(=O)=O` belongs 68%; to `CCOc1cc(C(=O)Nc2ccc3oc(-c4ccc(F)cc4Cl)nc3c2)cc(OCC)c1OCC`, 64%. For `CCOC(=O)COc1ccc(CC)cc1C(=O)c1ccn2nc(-c3ccc(Cl)cc3)cc2n1`, the survival was 74%. With `COc1cccc(-c2ncnn2-c2sc3c(c2C#N)CCCCC3)c1OC`, the survival is 86%. `Cc1ccc(NC(=O)c2cnc(N3CCCC3)nc2C)cc1F`: the survival was 89%. The value for `C=Cc1ccc(CN2C(=O)N(c3ccc(C)c(C)c3)S(=O)(=O)c3ccccc32)cc1` was 84%. `CC(C)c1ccc(NC(=O)N2c3ccccc3Sc3ccccc32)cc1`: the survival is 6% (active).

With `COc1ccc(-n2nc(C(=O)N3CCN(c4ccc(F)cc4)CC3)c3c4ccccc4n(C)c3c2=O)cc1`, the survival was 69%. The value for `Cc1ccc(CNC(=O)c2c(C)oc3ncnc(N4CCOCC4)c23)cc1` was 17% (active). As for `Cc1cccc(Cn2ccn(Cc3ccc(Cl)cc3)c(=O)c2=O)c1`, the survival is 121%. Regarding `COc1ccc(CCNC(=S)N(Cc2ccco2)Cc2cc3cc(OC)c(OC)cc3[nH]c2=O)cc1OC`, the survival is 73%.

In the case of `CCS(=O)(=O)c1ncc(N(Cc2cccc(F)c2)Cc2ccco2)c(C(=O)Nc2ccccc2Cl)n1`, the survival is 64%. The value for `COc1ccc(N2CCN(C(=O)Cc3coc4ccc(C)cc34)CC2)cc1` was 105%; that for `Cc1ccc(NS(=O)(=O)c2ccc3[nH]c4c(c3c2)CCCCCC4)cc1C` was -1% (active). Regarding `COc1ccc(NC(=O)c2sc3nc[nH]c(=O)c3c2C)cc1`, the survival was 75%. For `CCOc1ccc(NC(=O)c2nn(C)c3c2CS(=O)(=O)c2ccccc2-3)cc1`, the survival is 60%. On to `CCc1ccccc1NC(=O)Cn1c(=O)n(CCc2ccccc2)c(=O)c2ccccc21`, for which the survival is 89%.

In the case of `Cc1ccc(S(=O)(=O)N2CCCc3cc(NC(=O)c4cccc(Cl)c4)ccc32)cc1`, the survival is 87%. The value for `Cc1ccc(Cl)cc1N1CCN(c2nc3ccccc3c3nc(-c4cccnc4)nn23)CC1` was 114%.

For `CCC(CC)c1nn2c(=O)cc(COc3ccc(NC(=O)c4cccc(Cl)c4)cc3)nc2s1`, the survival is 79%. To `O=C(/C=C/c1ccccc1)Nc1cc(-c2nc3ccccc3o2)ccc1Cl` belongs 59%; to `CC(C)CC(=O)Nc1nnc(S(=O)(=O)N(CC(C)C)c2ccccc2)s1`, 111%; to `COc1ccc(C(C(=O)NCc2ccccc2)N(C(=O)Cn2nnc3ccccc32)c2ccc(F)cc2)cc1` (centres undefined), 49%.

Turning to `COc1cccc(-c2nc3c(C#N)c[nH]n3c2NC2CCC(C)CC2)c1` (centres undefined), the survival was 29% (active).

Turning to `COc1cc(C)ccc1OCCSc1nnc(-c2cccs2)o1`, the survival was 40% (active). For the compound `O=c1oc2ccc3ccccc3c2cc1-c1nnc(Nc2ccccc2)s1`, the survival is 84%.

Consider `COc1ccc2c(Sc3ccccc3)c(C(=O)NCCCN3CCCCC3)[nH]c2c1`, for which the survival was 54%. In the case of `O=C(Nc1ccc(Cl)cc1)c1cc(S(=O)(=O)NC2CCCCCC2)ccc1F`, the survival is 90%.

Regarding `Cc1ccc(-n2ncc(C(=O)NCCCN3CCN(c4cccc(Cl)c4)CC3)c2-n2cccc2)cc1`, the survival is 75%. On to `CCn1c(N2CCN(C(=O)Nc3ccc(Cl)c(C(F)(F)F)c3)CC2)nc2ccccc21`, for which the survival was 0% (active). For the compound `Cc1cccc(C(=O)Nc2sc3c(c2C(=O)O)CCCC3)c1`, the survival was 23% (active).

With `O=C(NCCCN=C1NS(=O)(=O)c2ccccc21)c1ccncc1`, the survival was 85%. Consider `CC(C)c1ccc(NS(=O)(=O)c2ccc3[nH]cc(C(=O)NCCc4ccccc4)c(=O)c3c2)cc1`, for which the survival was 73%. Consider `CCn1c(CNC(=O)c2ccccc2)n[nH]c1=S`, for which the survival is 86%. The value for `COc1ccc(C(=O)CSc2nc(C)cc(C)c2C(=O)Nc2ccccc2C)cc1` was 51%. For `CCCCc1nc2ccccc2n1CC(=O)N(COCC)c1c(C)cccc1CC`, the survival is -12% (active). With `Cc1ccc(-c2nc3ccccc3[nH]2)cc1NC(=O)COc1cccc(C)c1C`, the survival was 43%. Consider `O=C(Nc1ccc(Cl)cc1)N1CCC(c2ccccc2)C1` (centres undefined), for which the survival is 67%.

As to `Cc1ccccc1Nc1c(-c2ccccc2)nc2cccc(C)n12`, the survival is 98%. As for `COC(=O)c1ccccc1NC(=O)c1cnc(Nc2ccc(OC)cc2)c2ccccc12`, the survival is 61%. For `COc1ccc(C2C(=O)N(C3CCC(C)CC3)CC(=O)N2C2CCCC2)cc1OC` (centres undefined), the survival was -2% (active).

Turning to `O=C(Nc1cccc(F)c1)c1ccc2oc(=O)n(Cc3ccccc3)c2c1`, the survival is 70%. Take `Cc1ccc(NC(=O)C2CCN(S(=O)(=O)c3cccs3)CC2)cc1`: the survival is 40% (active). As to `COCCN(C(=O)C1CC1)c1nnc(-c2cccc(C)c2)s1`, the survival is 98%. In the case of `CC(CCc1ccccc1)NC(=O)Cn1ncc2c3ccccc3n(Cc3ccccc3)c2c1=O` (centres undefined), the survival is 81%.

As to `COc1cccc(COC(=O)c2ccc(-c3nnn(Cc4ccccc4)n3)cc2)c1`, the survival was 126%. In the case of `COc1cccc(CSc2nc(-c3ccccc3OC)nc3c2Cc2c(CO)cnc(C)c2O3)c1`, the survival was 57%. To `CCOC(=O)c1c(S(=O)(=O)N2CCCC(C(=O)NCc3ccccc3Cl)C2)c(C)n(C)c1C` (centres undefined) belongs 122%; to `CCOc1ccc(Nc2c(S(=O)(=O)c3ccc(C)cc3)cnc3ccc(F)cc23)cc1`, 64%. For `CCOc1cc(C2Nc3ccccc3-c3nnc(SCc4ccccc4)nc3O2)ccc1OC` (centres undefined), the survival is 45% (active).

As to `O=C1CN(C(=O)Nc2ccccc2Cl)C(c2ccccc2)c2c(sc3c2CCCC3)N1` (centres undefined), the survival is 73%. `CN1C(=O)N(C)C2(CC1(C)C)CC(C)(C)N(C)C(=O)N2C`: the survival was 102%. On to `CCN(CC)CCNC(=O)c1c(C)oc2ncnc(N3CCOCC3)c12`, for which the survival was 130%.

For the compound `Cc1ccc(C)c(NC(=O)CSc2nc3ccccc3nc2N2CCOCC2)c1`, the survival is 85%. Regarding `CC(=O)Nc1ccc(S(=O)(=O)NCc2ccc(C(=O)NCc3ccc(Cl)cc3)cc2)cc1`, the survival was 68%. `COC(=O)c1cc(NC(=O)Cn2nc(-c3ccccc3)c3c(c2=O)CCCC3)cc(C(=O)OC)c1`: the survival was 24% (active). Turning to `Cc1cccc(CCNC(=O)c2ccc(CSCc3cccc(Cl)c3)o2)c1`, the survival is 70%. Take `Fc1ccccc1N1CCN(c2nnc(C(F)(F)F)c3nnn(Cc4ccccc4)c23)CC1`: the survival was 78%. Consider `COC(=O)c1cc2oc(C)cc2n1Cc1ccc(Br)cc1F`, for which the survival is 75%. With `Cc1ccc(-n2c(SCc3nc(-c4ccc(Cl)cc4)no3)nnc2-c2ccncc2)cc1`, the survival was 37% (active). As for `COc1ccc(-c2nc3ccccc3o2)cc1NC(=O)C(C)Oc1ccc(Cl)cc1Cl` (centres undefined), the survival is 38% (active). On to `Cn1ccc2cc(S(=O)(=O)N3CCC(C(=O)NCCc4ccccc4)CC3)ccc21`, for which the survival was 89%. As to `Cc1ccccc1-c1nc(SCC(=O)NCc2ccco2)c2c(=O)n(C)c(=O)n(C)c2n1`, the survival is 71%. Take `O=c1c2sc3ccccc3c2n(Cc2cccc(Cl)c2)c(=O)n1Cc1ccc(F)cc1`: the survival is 68% (active).

As to `Cc1cc(N2CCCCC2)nc2ccc(NC(=O)/C=C/c3ccccc3OC(C)C)cc12`, the survival is 73%. Consider `O=C1c2[nH]nc(-c3ccccc3O)c2C(c2cccc(OCc3ccccc3)c2)N1CCCO` (centres undefined), for which the survival is 56% (active).

For `Cc1cc(C)cc(NC(=O)Cn2c(=O)c3ccccc3n3nncc23)c1`, the survival was 83%.
